The values below come from PubChem BioAssay (Tox21).

SMILES strings stand for the structures. A number with no mark means an inactive call. Records with an inconclusive call do not appear. Activity calls are given as the source filed them. Unless noted, calls follow the shape of the dose curve; as a rule, active = well fitted curve in the direction sought with a large enough effect in the repeat runs; inconclusive = weak or mixed curves; inactive = no such curve, though single readings can be large; an effect the other way counts as inactive or inconclusive.

Experiment [1] can be described thus: qHTS assay to identify small molecule agonists of the androgen receptor (AR) signaling pathway in the presence of an antagonist - cell viability counter screen (AID 1259379). Also: nearly all actives have a fitted effect of over 25% in size. Also: potency is read from the fitted curve at half-maximal effect. The method in brief: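 Cytotoxicity is assessed by CellTiter-Fluor in MDA-kb2 cells carrying an MMTV-driven luciferase reporter. Cells receive 3.0uM nilutamide plus compounds at 15 concentrations and incubate 16 hr at 37C without CO2 before fluorescence reading.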

The nature of experiment [2]: qHTS assay to identify small molecule agonists of the estrogen receptor beta (ER-beta) signaling pathway - cell viability counter screen (AID 1259380). Also: nearly all actives have a fitted effect of over 30% in size. Also: potency is read from the fitted curve at half-maximal effect. The method in brief: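 Cytotoxicity is measured in parallel with the reporter screen: after 16 hr compound exposure at 37C and a 2 hr LiveBLAzer step, CellTiter-Glo is added to the same ER-beta-UAS-bla HEK293T wells and luminescence read after 30 min.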

Experiment [3] can be described thus: qHTS assay to identify small molecule agonists or antagonists of the thyroid stimulating hormone receptor (TSHR) signaling pathway - wild type cell line counter screen (AID 1259384; calls by dose curve). The method in brief:
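Wild-type HEK293 cells were plated 18 h at 37 C/5% CO2, pin-dosed with compound plus Ro20-1724 medium, held 30 min at room temperature, then given cAMP-d2 and anti-cAMP-cryptate; fluorescence was read after 1 h. Fifteen concentrations, triplicate.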

Experiment [4] concerns the target Thyrotropin receptor (Homo sapiens) (UniProt P16473). Briefly: qHTS assay to identify small molecule antagonists of the thyroid stimulating hormone receptor (TSHR) signaling pathway (AID 1259385; calls by dose curve; also: nearly all actives have a fitted effect of over 20% in size). An outline of the steps:
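TSHR-HEK293 cells were plated and held 18 h at 37C/5% CO2, then given compound plus Ro20-1724 and stimulated with TSH at 1.5 ng/mL final. After 30 min at room temperature, cAMP was detected with cAMP-d2/anti-cAMP-cryptate (1 h) by fluorescence.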

A short description of experiment [5]: qHTS assay to identify small molecule agonists of the estrogen receptor alpha (ER-alpha) signaling pathway in the presence of an antagonist - cell viability counter screen (AID 1259386).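 Also: cells exposed to compounds for 22 h at 37 °C before the viability read; nearly all actives have a fitted effect of over 30% in size.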 Also: potency is read from the fitted curve at half-maximal effect. The method in brief:
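Cytotoxicity was measured in parallel with the ERE-luciferase agonist screen, in the same wells. The cells were VM7Luc4E2, which endogenously express ER-alpha, and treatment was with compounds plus 10.0nM ICI-182,780 for 22hr.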

Experiment [6] has as its target Progesterone receptor (Homo sapiens) (UniProt P06401). Briefly: qHTS assay to identify small molecule agonists of the progesterone receptor (PR) signaling pathway (AID 1346784; calls by dose curve; also: nearly all actives have a fitted effect of over 30% in size). The method in brief: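 Cells (PR-UAS-bla HEK 293T, GripTite) were plated in assay medium containing 2% charcoal-stripped FBS and incubated 6 hr. Test compounds in DMSO were added for 16 hr at 37C. FRET substrate was then loaded for 2 hr at room temperature before fluorescence reading.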

Experiment [7] can be described thus: qHTS assay to identify small molecule antagonists of the progesterone receptor (PR) signaling pathway - cell viability counter screen (AID 1346798). Also: nearly all actives have a fitted effect of over 50% in size. Also: potency is read from the fitted curve at half-maximal effect. The method in brief:
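Counter screen for cytotoxicity: viability of PR-UAS-bla HEK293T cells was measured with CellTiter-Glo luminescence following 16 hr compound exposure in the presence of R5020.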

Experiment [8] can be described thus: qHTS assay to identify small molecule antagonists of the TGF-beta/Smad signaling pathway - cell viability counter screen (AID 1346824). Also: nearly all actives have a fitted effect of over 50% in size. The method in brief: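 SBE-bla HEK 293T cells were plated overnight at 37 C, then given compounds in DMSO plus TGF-beta1 (added as 0.25 ng/mL solution) for 5 hr. After the bla read, CellTiter-Glo was added to the same wells and luminescence read after 30 min at room temperature.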

The nature of experiment [9]: qHTS assay to identify small molecule agonists of the TGF-beta/Smad signaling pathway - cell viability counter screen (AID 1346829). Also: top concentration of the series differs between compounds; nearly all actives have a fitted effect of over 45% in size. An outline of the steps: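 Cytotoxicity counter screen: CellTiter-Glo luminescence (30 min, room temperature) measured in the SBE-bla HEK 293T reporter wells after 5 hr compound treatment at 37 C and the 2 hr substrate step.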
Experiment [10] is described as follows: qHTS assay to identify small molecule agonists of the TGF-beta/Smad signaling pathway (AID 1346859; active = well fitted activation curve with a large enough effect in the signal ratio in the repeat runs, not every such curve was filed as active; the % refers to the signal ratio; also: series mostly up to about 77 µM). The method in brief:
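Reporter line: HEK 293T with stably integrated SBE-controlled beta-lactamase. Compound exposure lasts 5 hr at 37 C and 5% CO2; substrate loading follows for 2 hr at room temperature, with emission read at 460 and 530 nm.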

Experiment [11] can be described thus: Caspase-3/7 induction in HepG2 cells by small molecules, qHTS assay (AID 1346978). Also: nearly all actives have a fitted effect of over 15% in size. An outline of the steps: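 Wild-type HepG2 cells (2,000/well) were settled 5 h at 37 C, 5% CO2, then exposed to compounds in DMSO for 17 h. Caspase-3/7 activity was read by luminescence 30 min after adding Caspase-Glo 3/7 reagent at room temperature.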
Experiment [12] is described as follows: Caspase-3/7 induction in CHO-K1 cells by small molecules, qHTS cell viability counter screen (AID 1346979). Also: nearly all actives have a fitted effect of over 35% in size. Also: potency is read from the fitted curve at half-maximal effect. The method in brief:
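Cytotoxicity counter screen run in parallel with the caspase-3/7 assay: CHO-K1 cells, 16hr compound treatment at 37C, then CellTiter-Fluor for 1hr before fluorescence reading.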

The target in experiment [13] is Androgen receptor (Homo sapiens) (UniProt P10275). Briefly: qHTS assay to identify small molecule agonists of the androgen receptor (AR) signaling pathway in the presence of an antagonist (AID 1259381; calls by dose curve; also: nearly all actives have a fitted effect of over 15% in size). The method in brief:
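Agonist-mode confirmation screen: human MDA-kb2 cells stably expressing luciferase under an MMTV promoter bearing AR and GR response elements, co-treated with 3.0uM nilutamide (final). Luminescence measured after 16hr compound incubation.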

For experiment [14], the target named is Progesterone receptor (Homo sapiens) (UniProt P06401). Briefly: qHTS assay to identify small molecule antagonists of the progesterone receptor (PR) signaling pathway (AID 1346795; active = well fitted inhibition curve with a large enough effect in the signal ratio in the repeat runs, not every such curve was filed as active; the % refers to the signal ratio; also: potency is read from the fitted curve at half-maximal effect). The method in brief:
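Antagonist mode: compounds tested against 1 nM (final) promegestone stimulation in HEK293T cells expressing PR-UAS-bla reporter, 16 hr at 37C, 5% CO2; beta-lactamase activity detected via B/G FRET substrate after 2 hr at room temperature.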

The nature of experiment [15]: qHTS assay to identify small molecule agonists of the progesterone receptor (PR) signaling pathway - cell viability counter screen (AID 1346799; calls by dose curve; also: nearly all actives have a fitted effect of over 45% in size). An outline of the steps: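 Cells (PR-UAS-bla HEK293T) are plated at 3,000/well in 2% charcoal-stripped FBS medium, rested 6 hr, dosed and incubated 16 hr at 37C. CellTiter-Glo is then added and luminescence measured after 30 min at room temperature.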

The target in experiment [16] is Thyrotropin-releasing hormone receptor (Homo sapiens) (UniProt P34981). Briefly: qHTS assay to identify small molecule antagonists of the thyrotropin-releasing hormone receptor (TRHR) signaling pathway (AID 1346877; active = well fitted inhibition curve with a large enough effect in the repeat runs, not every such curve was filed as active; also: series mostly up to about 51 µM). An outline of the steps:
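Antagonism is measured as suppression of the calcium response to 1 nM TRH in TRHR-HEK293 cells that have been dye-loaded for 2 h at 37 °C after overnight plating. Each compound is tested at 15 concentrations in triplicate.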

The target is the same in experiment [17]. Briefly: qHTS assay to identify small molecule agonists of the thyrotropin-releasing hormone receptor (TRHR) signaling pathway (AID 1346891; calls by dose curve;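 also: HEK293 cells expressing TRHR with calcium dye readout; series mostly up to about 58 µM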). The method in brief:
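Cells: TRHR-Hek293, seeded and incubated 18 h. Dye loading: 2 h at 37 °C. Compound added from DMSO stock by pin tool. Read-out: kinetic calcium fluorescence over 3 min.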

For experiment [18], the target named is Estrogen receptor (Homo sapiens) (UniProt P03372). Briefly: qHTS assay to identify small molecule agonists of the estrogen receptor alpha (ER-alpha) signaling pathway in the presence of an antagonist (AID 1259383; calls by dose curve; also: top concentration of the series differs between compounds; nearly all actives have a fitted effect of over 15% in size). The method in brief:
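Agonist-mode confirmation in the presence of the ER antagonist ICI-182,780 at 10.0nM final. Breast-derived VM7Luc4E2 reporter cells were exposed to compounds for 22hr, and ERE-driven luciferase was quantified by luminescence.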

Experiment [19] in a line: qHTS assay to identify small molecule antagonists of the estrogen receptor beta (ER-beta) signaling pathway - cell viability counter screen (AID 1259382).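 Also: HEK293T cells carrying ER-beta-UAS-bla reporter stimulated with estradiol; series mostly up to about 92 µM; nearly all actives have a fitted effect of over 55% in size.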 The method in brief: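 Cytotoxicity counter screen multiplexed with the beta-lactamase antagonist assay: GripTite HEK293T ER-beta-bla cells were treated 16 hr with test chemicals in the presence of 1nM 17-beta-estradiol, and viability was measured by CellTiter-Glo.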

A short description of experiment [20]: Human pregnane X receptor (PXR) small molecule agonists, qHTS cell viability counter screen (AID 1346977). Also: nearly all actives have a fitted effect of over 50% in size. An outline of the steps: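 Cytotoxicity counter screen run in the same wells as the PXR luciferase assay, using PXR-Luc HepG2 cells in charcoal-stripped serum medium. Viability: CellTiter-Fluor fluorescence after 24hr compound treatment.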

Thyrotropin receptor (Homo sapiens), sequence (P16473 whole entry, looked up): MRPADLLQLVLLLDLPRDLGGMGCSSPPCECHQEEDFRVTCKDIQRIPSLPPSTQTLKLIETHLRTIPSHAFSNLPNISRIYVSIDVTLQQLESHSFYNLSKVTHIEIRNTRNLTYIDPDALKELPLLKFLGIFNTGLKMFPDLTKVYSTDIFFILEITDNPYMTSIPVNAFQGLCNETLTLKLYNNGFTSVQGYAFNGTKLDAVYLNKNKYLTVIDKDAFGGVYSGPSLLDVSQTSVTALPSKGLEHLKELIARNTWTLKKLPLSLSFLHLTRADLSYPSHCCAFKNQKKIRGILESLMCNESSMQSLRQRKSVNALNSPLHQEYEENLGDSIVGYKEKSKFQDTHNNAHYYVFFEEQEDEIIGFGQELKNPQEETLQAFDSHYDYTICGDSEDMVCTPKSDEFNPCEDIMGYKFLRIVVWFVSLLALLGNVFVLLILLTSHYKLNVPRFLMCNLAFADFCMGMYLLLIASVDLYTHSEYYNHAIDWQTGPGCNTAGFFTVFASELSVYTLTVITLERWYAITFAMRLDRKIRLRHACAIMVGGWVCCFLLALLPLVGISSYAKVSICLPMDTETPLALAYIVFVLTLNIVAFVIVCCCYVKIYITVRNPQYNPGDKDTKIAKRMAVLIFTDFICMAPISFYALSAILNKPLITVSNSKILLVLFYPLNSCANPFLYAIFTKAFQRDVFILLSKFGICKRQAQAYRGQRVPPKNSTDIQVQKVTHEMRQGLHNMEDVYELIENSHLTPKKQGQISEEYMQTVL
Progesterone receptor (Homo sapiens), sequence (P06401 whole entry, looked up): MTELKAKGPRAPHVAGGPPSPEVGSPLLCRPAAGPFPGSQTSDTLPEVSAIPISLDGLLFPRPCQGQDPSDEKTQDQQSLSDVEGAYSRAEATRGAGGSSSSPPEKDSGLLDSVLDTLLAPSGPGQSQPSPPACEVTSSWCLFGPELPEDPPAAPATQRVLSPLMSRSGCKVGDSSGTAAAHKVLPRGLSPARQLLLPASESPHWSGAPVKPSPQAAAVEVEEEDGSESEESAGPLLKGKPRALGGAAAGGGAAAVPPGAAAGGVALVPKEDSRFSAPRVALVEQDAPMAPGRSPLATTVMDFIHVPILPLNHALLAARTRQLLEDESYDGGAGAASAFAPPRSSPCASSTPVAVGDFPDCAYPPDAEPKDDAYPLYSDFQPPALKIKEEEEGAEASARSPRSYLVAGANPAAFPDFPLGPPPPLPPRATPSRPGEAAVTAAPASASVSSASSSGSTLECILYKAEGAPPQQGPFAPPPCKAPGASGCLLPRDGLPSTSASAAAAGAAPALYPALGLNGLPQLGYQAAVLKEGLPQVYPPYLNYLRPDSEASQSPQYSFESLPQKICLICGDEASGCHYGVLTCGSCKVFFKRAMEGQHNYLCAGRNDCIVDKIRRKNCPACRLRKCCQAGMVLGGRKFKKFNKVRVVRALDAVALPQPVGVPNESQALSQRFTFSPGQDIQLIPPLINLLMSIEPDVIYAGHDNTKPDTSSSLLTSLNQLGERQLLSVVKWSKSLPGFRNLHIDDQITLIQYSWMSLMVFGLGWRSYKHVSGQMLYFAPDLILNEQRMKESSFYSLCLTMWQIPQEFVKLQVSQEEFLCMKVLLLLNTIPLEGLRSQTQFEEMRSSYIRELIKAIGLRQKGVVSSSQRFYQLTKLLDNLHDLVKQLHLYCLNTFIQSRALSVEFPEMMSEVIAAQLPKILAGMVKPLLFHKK
Thyrotropin-releasing hormone receptor (Homo sapiens), sequence (P34981 whole entry, looked up): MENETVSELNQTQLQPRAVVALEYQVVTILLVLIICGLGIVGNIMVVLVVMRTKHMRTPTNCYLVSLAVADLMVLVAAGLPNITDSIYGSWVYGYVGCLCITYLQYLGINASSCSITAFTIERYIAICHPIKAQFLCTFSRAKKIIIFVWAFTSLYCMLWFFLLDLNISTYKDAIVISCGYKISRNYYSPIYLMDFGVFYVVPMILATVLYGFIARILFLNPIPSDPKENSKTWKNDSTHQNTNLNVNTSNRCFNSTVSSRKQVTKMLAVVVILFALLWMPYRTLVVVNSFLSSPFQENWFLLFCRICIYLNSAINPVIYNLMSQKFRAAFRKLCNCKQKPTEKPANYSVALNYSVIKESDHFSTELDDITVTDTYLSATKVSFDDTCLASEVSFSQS
Estrogen receptor (Homo sapiens), sequence (P03372 whole entry, looked up): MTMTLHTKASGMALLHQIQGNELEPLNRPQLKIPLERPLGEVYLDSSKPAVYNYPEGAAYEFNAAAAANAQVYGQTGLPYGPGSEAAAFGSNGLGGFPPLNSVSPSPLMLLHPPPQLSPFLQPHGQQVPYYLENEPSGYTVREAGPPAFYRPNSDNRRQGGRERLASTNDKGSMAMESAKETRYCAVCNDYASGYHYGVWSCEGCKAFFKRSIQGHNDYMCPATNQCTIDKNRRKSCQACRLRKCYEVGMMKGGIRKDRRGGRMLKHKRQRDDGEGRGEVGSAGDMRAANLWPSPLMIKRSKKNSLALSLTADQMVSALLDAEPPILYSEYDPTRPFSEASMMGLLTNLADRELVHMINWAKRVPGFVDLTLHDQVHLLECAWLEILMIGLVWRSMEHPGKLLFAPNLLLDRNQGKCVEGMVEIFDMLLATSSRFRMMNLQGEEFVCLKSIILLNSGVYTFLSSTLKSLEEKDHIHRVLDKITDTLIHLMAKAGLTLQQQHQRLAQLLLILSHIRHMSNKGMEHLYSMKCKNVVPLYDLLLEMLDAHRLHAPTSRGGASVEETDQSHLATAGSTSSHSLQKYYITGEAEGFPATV
Androgen receptor (Homo sapiens), sequence (P10275 whole entry, looked up): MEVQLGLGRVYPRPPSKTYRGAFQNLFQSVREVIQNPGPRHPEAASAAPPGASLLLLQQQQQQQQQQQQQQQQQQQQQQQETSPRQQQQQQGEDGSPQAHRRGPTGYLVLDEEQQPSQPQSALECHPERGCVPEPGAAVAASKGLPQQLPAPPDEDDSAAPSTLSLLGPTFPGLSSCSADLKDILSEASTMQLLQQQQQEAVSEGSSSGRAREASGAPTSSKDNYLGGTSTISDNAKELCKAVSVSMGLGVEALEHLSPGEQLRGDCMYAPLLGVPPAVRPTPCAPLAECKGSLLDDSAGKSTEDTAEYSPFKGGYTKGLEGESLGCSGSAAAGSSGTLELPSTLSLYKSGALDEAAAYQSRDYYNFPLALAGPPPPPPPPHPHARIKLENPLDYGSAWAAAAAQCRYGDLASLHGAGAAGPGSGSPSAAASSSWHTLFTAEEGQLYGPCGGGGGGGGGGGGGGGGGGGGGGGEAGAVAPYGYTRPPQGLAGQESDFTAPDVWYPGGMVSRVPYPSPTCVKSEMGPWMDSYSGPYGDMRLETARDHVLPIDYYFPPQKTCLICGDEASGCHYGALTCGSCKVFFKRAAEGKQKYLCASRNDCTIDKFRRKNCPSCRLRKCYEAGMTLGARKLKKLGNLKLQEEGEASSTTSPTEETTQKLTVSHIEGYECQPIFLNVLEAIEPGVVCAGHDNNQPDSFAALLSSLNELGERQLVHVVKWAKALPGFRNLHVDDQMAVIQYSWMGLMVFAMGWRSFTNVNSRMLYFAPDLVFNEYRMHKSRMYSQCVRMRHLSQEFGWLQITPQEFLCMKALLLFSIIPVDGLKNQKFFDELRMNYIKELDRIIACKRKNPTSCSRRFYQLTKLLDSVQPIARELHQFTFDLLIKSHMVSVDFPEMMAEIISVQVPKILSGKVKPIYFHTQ

`O=[N+]([O-])c1ccc(O)c2ncccc12`: the Potency in experiment [1] was 11.9 µM (active); in experiment [2] it was 0.944 µM (active); in experiment [5] it was 11.9 µM (active); in experiment [7], 0.531 µM (active); in experiment [12], 8.41 µM (active). Moreover, the Potency result in experiment [3], in experiment [4], in experiment [8], in experiment [9] and in experiment [11] was “inactive” throughout. The result in experiment [6] and in experiment [10] was inactive.

In the case of `CC(C)(c1ccc(Oc2ccc(N)cc2)cc1)c1ccc(Oc2ccc(N)cc2)cc1`, the Potency in experiment [1] was 54.5 µM (active); in experiment [5], 54.5 µM (active); in [14], 27.3 µM (active); in [12], 48.6 µM (active). The Potency entry in experiment [13], in [3], in experiment [15], in experiment [8], in [9] and in experiment [16] was “inactive” throughout. For the same compound, the Potency result in experiment [17] and in [11] was “inactive” throughout. Moreover, the compound was classed as inactive in experiment [6] and in experiment [10].

Turning to `c1ccc(-c2nc3ccccc3[nH]2)cc1`, the Potency entry in experiment [1], in experiment [18], in [3], in [4], in experiment [5] and in experiment [7] was “inactive” in each case. Also, the Potency result in experiment [15], in experiment [8], in [16], in [17] and in experiment [11] was “inactive” each time. Also, the compound was classed as inactive in experiment [6] and in experiment [10].

As for `c1ccc(-c2ccccc2-c2ccccc2)cc1`, the Potency result in experiment [1], in experiment [18], in experiment [3], in experiment [5], in [8] and in [9] was “inactive” throughout. The Potency result in [16], in experiment [17] and in experiment [11] was “inactive” each time. The Potency in experiment [2] was 68.6 µM (active). Also, the compound was called inactive in [10].

Consider `ClC(c1ccccc1)(c1ccccc1)c1ccccc1`, for which the Potency result in experiment [1], in experiment [2], in experiment [19], in experiment [5], in experiment [7] and in experiment [15] was “inactive” each time. The Potency result in experiment [8], in experiment [9], in experiment [16], in experiment [17], in experiment [20] and in experiment [11] was “inactive” throughout. For the same compound, the Potency entry in experiment [12] was “inactive”. In addition, the compound was classed as inactive in experiment [6] and in experiment [10].

Regarding `CCOC(=O)[C@H](C)O`, the Potency entry in experiment [1], in experiment [2], in experiment [19], in [5], in experiment [14] and in experiment [7] was “inactive” each time. Besides, the Potency result in [15], in experiment [8], in experiment [9], in [20], in experiment [11] and in experiment [12] was “inactive” in each case. The compound was called inactive in [6] and in experiment [10].

As for `Cc1ccc2nc(-c3ccc(N)cc3)sc2c1S(=O)(=O)O`, the Potency result in experiment [1], in [2], in experiment [19], in [3], in [4] and in [5] was “inactive” each time. In addition, the Potency entry in experiment [7], in [8], in [9], in experiment [16], in experiment [17] and in experiment [20] was “inactive” each time. For the same compound, the Potency result in [11] and in experiment [12] was “inactive” throughout.

`NC(=O)c1ccccc1Cl`: the Potency entry in experiment [1], in experiment [2], in [19], in experiment [5], in [7] and in experiment [15] was “inactive” each time. Moreover, the Potency result in [8], in [9], in [20], in experiment [11] and in experiment [12] was “inactive” throughout. Further, the compound was called inactive in experiment [6] and in [10].
